Bioassay records: PubChem, several laboratories
Peg3 prom inh: inhibitors of Peg3 promoter; HeLa PEG-Prom luciferase reporter, luminescence, overnight; 360,000 compounds, 1.7% hits; AID 588405; inhibition, % at 20 µM;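 active means inhibition of at least 50% at 20 µM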
Mdm2 MdmX PPI: human Mdm2/MdmX binding inhibition. SaOS-2 split-luciferase Mdm2/MdmX complementation, luminescence. 330,000 compounds, 3% hits. inhibition, % at 8 µM. O15151+Q00987;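 active means inhibition of at least 50% at 8 µM in the primary screen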
CF NFkB block: blocks PAF-induced NF-kB reporter in cystic fibrosis cells. KKLEB NF-kB-GFP reporter, GFP fluorescence overnight. inhibition, % at 5 µM. 360,000 compounds, 0.86% hits;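 active means at least 50% inhibition at 5 µM, scaled per plate between neutral and stimulator controls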;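 further: PAF is a Pseudomonas aeruginosa culture filtrate used as stimulus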
ABHD5 PLIN5 PPI: blocks binding of human ABHD5 to perilipin-5; Q00G26+Q8WTS1; Split G. princeps luciferase complementation, luminescence, 4 h; inhibition, % at 4 µM; 360,000 compounds, 0.78% hits; AID 602281;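 active means inhibition above the mean inhibition across every tested compound plus 3 SD, cut at about 22% in these data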
Target sequence (Q00G26 whole entry, looked up): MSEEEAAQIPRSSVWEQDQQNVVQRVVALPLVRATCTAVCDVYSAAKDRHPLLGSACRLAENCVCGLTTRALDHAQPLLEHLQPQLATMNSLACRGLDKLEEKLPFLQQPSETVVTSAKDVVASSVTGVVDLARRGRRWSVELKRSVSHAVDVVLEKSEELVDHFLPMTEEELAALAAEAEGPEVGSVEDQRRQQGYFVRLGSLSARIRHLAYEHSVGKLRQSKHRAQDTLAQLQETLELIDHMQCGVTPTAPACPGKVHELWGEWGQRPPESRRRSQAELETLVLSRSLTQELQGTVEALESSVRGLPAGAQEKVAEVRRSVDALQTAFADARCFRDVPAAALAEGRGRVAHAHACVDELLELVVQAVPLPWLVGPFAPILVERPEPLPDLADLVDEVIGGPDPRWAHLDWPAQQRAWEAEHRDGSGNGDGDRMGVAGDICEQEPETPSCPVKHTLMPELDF
Target sequence (Q8WTS1 whole entry, looked up): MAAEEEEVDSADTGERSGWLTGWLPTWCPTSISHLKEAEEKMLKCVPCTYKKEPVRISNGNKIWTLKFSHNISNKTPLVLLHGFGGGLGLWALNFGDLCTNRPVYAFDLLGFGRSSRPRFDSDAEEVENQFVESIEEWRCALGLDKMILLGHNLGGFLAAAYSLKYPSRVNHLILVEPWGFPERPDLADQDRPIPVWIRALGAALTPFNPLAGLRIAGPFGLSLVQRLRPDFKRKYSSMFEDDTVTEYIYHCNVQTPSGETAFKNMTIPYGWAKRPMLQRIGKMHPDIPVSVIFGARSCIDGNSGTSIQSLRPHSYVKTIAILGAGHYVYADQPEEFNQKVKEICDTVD
HIF-2a inh: blocks HIF-2a reporter activity; 786-0 RCC cells HIF-2a reporter, luciferase luminescence, overnight; inhibition, % at 18.8 µM; 360,000 compounds, 0.72% hits; AID 624352;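 active means inhibition of the luminescence signal of 40% or more relative to plate controls, in a single-dose primary screen at 18.75 µM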
KKLEB cytotox: counter-screen for CF NF-kB inhibitors: cytotoxicity; AID 602141; activity change (cytotoxicity), % at 5 µM; 360,000 compounds, 0.36% hits; KKLEB CF airway cells viability, ATPlite luminescence, overnight; stronger effect = lower value; cells stimulated with P. aeruginosa culture filtrate;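 active means corrected activity change at or below -50% at 5 µM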
Mdm2 MdmX conf: human Mdm2/MdmX binding inhibition, confirmed; AID 489028; inhibition, % at 8 µM; luminescent assay; shares compounds with Mdm2 MdmX PPI; 10,000 compounds, 55% hits; in the data active means inhibition above about 40%
Full FLuc ctr: inhibits full-length luciferase, flagging false Mdm2/MdmX hits; 6,200 compounds, 77% hits; shares compounds with Mdm2 MdmX PPI; inhibition, % at 8 µM; SaOS-2 full-length luciferase counterscreen, luminescence;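 active means mean inhibition at 8 µM reaching about 37%, which flags the compound as non-specific, limit read from the data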;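 further: p53-null SaOS-2 cells with luciferase driven by a doxycycline-inducible promoter; compound on cells about two nights before reading with doxycycline added after day one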
Hits are given with their value; - = inactive; . = not tested or not shown. This is a sample that favours compounds with a hit; in the whole collection about 4.6% have one here.

SMILES | Peg3 prom inh | Mdm2 MdmX PPI | CF NFkB block | ABHD5 PLIN5 PPI | HIF-2a inh | KKLEB cytotox | Mdm2 MdmX conf | Full FLuc ctr
COC(=O)C[C@@H]1C=C[C@@H](NS(=O)(=O)c2ccccc2OC)[C@@H](CO)O1 | . | . | . | - | - | . | . | .
CNC(=O)C1CCC(=O)N1Cc1c[nH]c2ccccc12 (configuration not stated) | - | . | - | - | - | - | . | .
O=C1OCC2=C1C(c1ccc3c(c1)OCO3)c1cc3c(cc1O2)OCO3 (configuration not stated) | - | . | - | - | - | - | . | .
COc1cc2c(cc1OC)-c1cc(Nc3ccc4c(c3)OCCO4)nc(=O)n1CC2 | - | 68 | - | - | - | - | 45 | 52
Cc1csc(CNC(=O)c2cc(COc3c(C)cccc3C)on2)n1 | - | - | - | - | - | - | . | .
CC1=NN(c2ccc(C)c(C)c2)C(=O)/C1=C\C=C\c1ccc([N+](=O)[O-])o1 | 88 | 77 | - | - | - | - | 57 | 41
COc1ccc(CCn2c(NN)nc3c2c(=O)[nH]c(=O)n3C)cc1 | - | 57 | - | - | - | - | 50 | 67
CC1CCCN(Cc2c(O)ccc3c(=O)c(-c4nc5ccccc5s4)c(N)oc23)C1 (configuration not stated) | - | 70 | - | - | - | - | 43 | 67
Cc1nc(C(=O)Nc2ccc(Cl)cc2)sc1C1(C)CC(c2cccc([N+](=O)[O-])c2)=NO1 (configuration not stated) | - | 61 | - | - | - | - | - | 47
C(=C\CSc1nnnn1-c1ccccc1)/CSc1nnnn1-c1ccccc1 | - | - | - | - | - | - | . | .
Nc1ncnc2c1C(c1ccccc1)c1c(ccc3ccccc13)O2 (configuration not stated) | - | 88.0 | - | - | - | - | 53.1 | 62.8
CCn1c2ccccc2c2cc(NC(=O)c3ccc(=O)oc3)ccc21 | - | - | - | - | - | - | . | .
Cc1ccc(-c2csc(NC(=O)c3cccc(S(=O)(=O)N4CCN(C)CC4)c3)n2)cc1 | - | 73.2 | - | - | - | - | 65.3 | 38.6
COc1cc2nc(Nc3ccc(C)c(Cl)c3)nc(N)c2cc1OC | 114 | 93 | - | - | - | -51 | 66 | 88
Cc1cc(OCC(=O)Nc2nccs2)c2c(C)cc(=O)oc2c1 | - | 90 | - | - | - | - | - | .
Clc1ccc(Nc2ncnc3ccc(Br)cc23)cc1 | - | 77 | 73 | - | - | - | 61 | 37
COC(=O)c1sccc1NC(=O)c1cc(-c2ccc(C)cc2)nc2ccccc12 | - | - | - | - | - | - | . | .
C=CCOc1c(Br)cc(/C=N/NC(=O)Cc2ccc(C(F)(F)F)cc2[N+](=O)[O-])cc1OC | - | 57 | - | - | - | - | - | .
COc1c(C)cccc1C(=O)Nc1ccc(N2CCN(C(=O)c3ccccc3C)CC2)cc1 | - | - | - | - | - | - | . | .
O=C(NCc1ccccc1)C(c1ccc(-c2ccccc2)cc1)N1CCN(C(=O)C2CCCO2)CC1 (configuration not stated) | . | . | . | - | - | . | . | .
CNc1nc(N)c([N+](=O)[O-])c(Nc2ccccc2OC)n1 | - | 65 | - | - | - | - | - | 71
CNC[C@@H]1OCc2cnnn2CCCC(=O)N([C@H](C)CO)C[C@H]1C | - | . | - | - | - | - | . | .
COc1ccc2cc1Oc1ccc(cc1)C[C@H]1c3c(cc4c(c3Oc3cc5c(cc3OC)CCN(C)[C@@H]5C2)OCO4)CCN1C | 87 | 100 | - | - | - | - | 87 | -
Cc1nn(Cc2c(Cl)cccc2Cl)c(C)c1NC(=O)Cn1nc([N+](=O)[O-])c(Cl)c1C | - | 70.0 | - | - | - | - | - | .
COc1ccc(-c2oc3ncnc(NCCCN4CCOCC4)c3c2-c2ccc(OC)cc2)cc1 | 63.6 | 60.1 | - | - | - | - | - | .
SMILES | Peg3 prom inh | Mdm2 MdmX PPI | CF NFkB block | ABHD5 PLIN5 PPI | HIF-2a inh | KKLEB cytotox | Mdm2 MdmX conf | Full FLuc ctr
O=C(Nc1ccc(Cl)c(Cl)c1)Nc1ccc(N2CCCC2)c(S(=O)(=O)Nc2ccccc2Cl)c1 | 58 | 93 | 62 | - | - | -54 | 95 | -
N=c1c2c(ncn1Cc1ccco1)Oc1ccc3ccccc3c1C2c1ccccc1 (configuration not stated) | 56.9 | 86.0 | - | - | - | - | 55.6 | 49.2
C=C(C)COc1ccc2c(C)c(CC(=O)N3C[C@H]4C[C@@H](C3)c3cccc(=O)n3C4)c(=O)oc2c1C | - | - | - | - | - | - | . | .
N#Cc1ccc(Oc2ncccn2)cc1 | - | - | - | - | - | - | . | .
Oc1c(C(c2ccccc2Cl)N2CCCC2)ccc2cccnc12 (configuration not stated) | - | 69 | - | - | - | - | 63 | -
CCCC(=O)N1CCC1(C)C(=O)NS(=O)(=O)c1ccc(C(C)(C)C)cc1 (configuration not stated) | - | . | - | - | - | - | . | .
COc1ccc(/C=N/NC(=O)c2nc(-c3ccccc3)n(-c3ccccc3)n2)c(O)c1 | - | 63.4 | - | - | - | - | 66.3 | 41.2
Cc1ccccc1NS(=O)(=O)c1ccc2c3c(cccc13)C(=O)N2C | - | 53 | - | - | - | - | 49 | 100
O=C(O)/C=C/c1cn(Cc2ccccc2)nc1-c1ccccc1 | - | - | - | - | - | - | . | .
COc1ccccc1C(=O)NCC(=O)N1CC=C(c2ccccc2)CC1 | - | - | - | - | - | - | . | .
Cc1cc(C)c2c(N)c(C(=O)c3ccc(Cl)cc3Cl)sc2n1 | - | 70 | - | - | - | - | 75 | 60
C=CCN(c1ccccc1)S(=O)(=O)c1cccc(C(=O)NC2CCN(Cc3ccccc3)CC2)c1 | - | 60 | - | - | - | - | - | .
CC(=O)Oc1c(C)c(C)c2c(c1C)CC[C@@](C)(CCC[C@H](C)CCC[C@H](C)CCCC(C)C)O2 | - | - | - | - | - | - | . | .
CCOC(=O)[C@@H]1[C@H]2COc3cc(OC)ccc3[C@H]2N2C(=O)N(c3ccc(C(F)(F)F)cc3)C(=O)[C@]12C | - | 91 | - | - | - | - | - | .
O=C(Nc1ccc(Cl)cc1)C1Cc2c(-c3ccccc3Oc3ccccc3)ccnc2O1 (configuration not stated) | - | . | - | - | - | - | . | .
COc1ccc(/C=C2\SC(=S)N(CCCC(=O)N3CCN(C)CC3)C2=O)cc1OC | - | . | - | - | - | - | . | .
O=C(Cc1ccccc1)NCC(=O)N1CCN(c2ccc(F)cc2)CC1 | - | . | - | - | - | - | . | .
NC(=O)c1cc([N+](=O)[O-])c(Cl)cc1NCc1cccnc1 | - | - | - | - | - | - | . | .
CC(C)(C)c1cc(C(=O)N/N=C/c2ccc(F)cc2)n(-c2ccccc2)n1 | - | - | - | - | - | - | . | .
